Screening data from PubChem.
Most compounds without a hit are left out; they make up all but 2.5% or so of the library.
DYRK1A inh: inhibitors of rat Dyrk1A kinase. ADP-Glo luminescence, NFATc1 peptide. inhibition, % at 12.5 µM. 310,000 tested, 0.43% active. AID 504441; in the data active means inhibition above about 50%
GC-A act: GC-A (human) enzyme activation; AID 1671463; HEK293 GC-A cells, cGMP TR-FRET, EC30 ANP; 0% at EC30 ANP, 100% saturating ANP; P16066; 370,000 tested, 0.14% active; activation, % at 10 µM; in the data active means activation above about 40%
HSF1 activator: increases HSF-1 driven luciferase reporter signal. activation, % at 9 µM. 300,000 tested, 1.7% active. AID 504408. NIH3T3-HGL HSF-1 luciferase reporter, MG132, 8 h; 100% = twice DMSO control signal;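 active means mean replicate activation of at least 50% with a set share of replicates each reaching 50%; inconclusive means only one of those two conditions met; inactive means mean below 50% and too few replicates reaching it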
HSF1 inh: HSF1 inhibition; NIH3T3-HGL HSE-luciferase, MG132-induced, luminescence 8 h; active compounds read low; activity change, negative = inhibition, % at 7.5 µM (by protocol); 300,000 tested, 0.77% active; AID 2098;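 active means more than half of replicate wells show activity change below -50%, luminescence cut by over half; inconclusive means some wells, but at most half, below -50%; inactive means no replicate well below -50%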;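 further: luciferase reports HSF-1 transcriptional activity via heat shock element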
aDG glyco act: alpha-DG glycosylation activation. Pro5-aDG cells, alpha-DG glycosylation AlphaScreen (IIH6); 0% Pro5, 100% B10-LARGE cell signal. activation, % at 10 µM. 360,000 tested, 0.22% active. AID 624168;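 active means activation of at least 8% versus controls, or a plate z-score of at least 8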;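 further: Pro5 are CHO cells carrying HIG-tagged alpha-DG that lacks glycosylation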
GC-B act: GC-B (human) receptor activation. P20594. HEK293-GC-B cells, CNP EC30, cGMP TR-FRET; 0% at EC30 CNP, 100% saturating CNP. activation, % at 10 µM. 370,000 tested, 0.11% active. AID 1920062;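 active means activation at 10 µM reaching about 35% in either raw or pattern-adjusted values, limit read from the data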
Target sequence (P20594 whole entry, looked up): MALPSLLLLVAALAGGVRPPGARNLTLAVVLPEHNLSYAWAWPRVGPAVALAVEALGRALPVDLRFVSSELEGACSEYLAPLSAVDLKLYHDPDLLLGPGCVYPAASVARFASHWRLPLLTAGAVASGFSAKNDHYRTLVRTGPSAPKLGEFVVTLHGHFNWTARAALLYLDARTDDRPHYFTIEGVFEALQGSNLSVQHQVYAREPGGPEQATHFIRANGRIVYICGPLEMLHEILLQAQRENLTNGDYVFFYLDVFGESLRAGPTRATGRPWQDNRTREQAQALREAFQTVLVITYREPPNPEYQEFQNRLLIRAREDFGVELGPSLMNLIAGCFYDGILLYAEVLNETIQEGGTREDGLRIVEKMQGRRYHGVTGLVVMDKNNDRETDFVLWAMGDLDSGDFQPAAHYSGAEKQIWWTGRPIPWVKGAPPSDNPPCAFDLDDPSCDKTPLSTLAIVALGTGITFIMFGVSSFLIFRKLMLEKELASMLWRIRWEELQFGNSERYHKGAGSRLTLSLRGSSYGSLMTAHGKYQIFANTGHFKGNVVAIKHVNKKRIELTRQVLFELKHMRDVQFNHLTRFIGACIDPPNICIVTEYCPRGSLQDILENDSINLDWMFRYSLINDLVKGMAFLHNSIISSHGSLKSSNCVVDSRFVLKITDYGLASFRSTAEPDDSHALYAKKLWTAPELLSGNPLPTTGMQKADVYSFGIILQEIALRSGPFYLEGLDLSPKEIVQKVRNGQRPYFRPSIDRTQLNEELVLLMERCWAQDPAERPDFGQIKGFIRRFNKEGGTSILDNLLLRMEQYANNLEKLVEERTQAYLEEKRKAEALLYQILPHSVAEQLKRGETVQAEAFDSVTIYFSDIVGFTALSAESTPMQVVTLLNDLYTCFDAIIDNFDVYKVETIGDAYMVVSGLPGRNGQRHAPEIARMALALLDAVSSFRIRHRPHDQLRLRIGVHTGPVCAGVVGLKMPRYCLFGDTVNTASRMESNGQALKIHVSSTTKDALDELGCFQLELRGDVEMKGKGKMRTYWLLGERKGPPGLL
Of the large screens only hits and unclear results are named; the others gave an inactive call.

O=C(NN=C1C2CC3CC(C2)CC1C3)c1cccs1	none
COc1ccc(Nc2nc(N)c([N+](=O)[O-])c(NC3CCCCC3)n2)cc1	none
O=C(/C=C/c1ccc(F)cc1)c1ccc(N2CCOCC2)cc1	none
Cc1nnc2c(NC3CCCCC3)nc3ccccc3n12	none
COc1cccc(N(C(=O)c2ccco2)C(C(=O)NC2CCCC2)c2ccc(N3CCOCC3)cc2)c1 (stereo unspecified)	none
Cc1cccc(C(=O)N2CCCC(c3nc(-c4ccc(C)o4)no3)C2)c1 (stereo unspecified)	HSF1 activator 61
CCOc1ccc(-n2cc(C(=O)NCc3ccco3)c3cc(OC)c(OC)cc3c2=O)cc1	none
CCCCOc1ccc(N=Cc2ccc[nH]2)cc1	HSF1 inh -68.0
Cc1ccc2nc(-c3ccc(Cl)cc3)c(Cc3cccc(F)c3)n2c1	GC-B act 36 (no result: DYRK1A inh, HSF1 activator, HSF1 inh, aDG glyco act)
Cc1cc(C(=O)Nc2cnc3ccccc3c2)ccc1[N+](=O)[O-]	none
CC1(C)CC(=O)C(C=NCCN2CCN(C(=S)Nc3ccc(F)cc3)CC2)=C(O)C1	none
CNC(=O)c1nnsc1S(=O)c1ccc(Cl)cc1 (stereo unspecified)	HSF1 activator 73
CCOC(=O)N1CCN(C(=O)C2CCN(C(=O)c3ccccc3C)CC2)CC1	GC-A act 41 (no result: HSF1 activator, HSF1 inh)
CCOc1cc(/C=C/C(=O)c2ccc(O)cc2)ccc1OCC(=O)N(C)C	none
Cn1c2ccccc2c(=O)c2ccc(F)cc21	none
COc1cccc(C(=O)Nc2ccncc2)c1OC	none (no result: DYRK1A inh)
C=CCNC(=S)N/N=C/c1cn(-c2ccccc2)nc1-c1ccc(OC)cc1	GC-B act 42.1
COc1ccc(C2c3c(ncn(CCCO)c3=N)Oc3ccc4ccccc4c32)cc1 (stereo unspecified)	HSF1 activator 58
CCN(CC)S(=O)(=O)c1cccc(NC(=O)/C=C/c2ccc([N+](=O)[O-])cc2)c1	HSF1 activator 70
COc1ccc(N=C2S/C(=C\c3ccc(Cl)c([N+](=O)[O-])c3)C(=O)N2CCN(C)C)cc1	HSF1 activator 95
Cc1ccc2oc(C(=O)N3CCC(O)(c4cccc(C(F)(F)F)c4)CC3)c(C)c2c1	HSF1 activator 75
CCOC(=O)c1nnn(CC(=O)N2N=C(c3ccccc3)CC2c2ccccc2)c1C(=O)OCC (stereo unspecified)	none
Cc1cnc(NC(=O)Nc2ccc(Cl)cc2)s1	HSF1 activator 273.6
CCn1nnc(NC(=O)c2sc3ccccc3c2Cl)n1	HSF1 activator 74
Cc1ccc(-c2nnc(SCC(=O)Nc3ccc4c(c3)oc3ccccc34)n2C)c(Cl)c1	HSF1 activator 57
CN(C(=O)c1ccc(NC(=O)Cc2ccc(NC(=O)C3CCCN(C(=O)C4CC4)C3)cc2)cc1)C1CCCC1 (stereo unspecified)	none (no result: DYRK1A inh, HSF1 activator, HSF1 inh)
O=C(CN1CCN(S(=O)(=O)c2ccc(F)cc2)CC1)Nc1ccc2c(c1)OCCO2	none
CCN(CC)S(=O)(=O)c1ccc(C(=O)OCC(=O)N2CCOCC2)cc1	none
Cc1ccc(S(=O)(=O)c2ncccc2[N+](=O)[O-])cc1	HSF1 inh -97
Cc1csc(=O)n1CC(=O)OCC(=O)Nc1ccc(C(N)=O)cc1	none (no result: HSF1 activator, HSF1 inh)
COC(=O)c1ccc2nc(NC(=O)CSCC(=O)OCC(=O)c3ccccc3)sc2c1	none
O=C(CN(C(=O)CNS(=O)(=O)c1ccc(F)cc1)c1cccc(F)c1)NCC1CCCO1 (stereo unspecified)	none
CC(C)CNC(=O)C1(C)CCCN1C(=O)c1cccnc1 (stereo unspecified)	none (no result: DYRK1A inh, HSF1 activator, HSF1 inh)
C[C@H](O)Cc1cn(-c2cc3cc(C#Cc4ccsc4)ccc3oc2=O)nn1	GC-A act 46.8 (no result: HSF1 activator, HSF1 inh)
Cc1cc(N2CCOCC2)ccc1/C=C1\SC(=O)N(C(C)C)C1=O	HSF1 activator 78
Cc1cccc(N(CC(=O)Nc2ccccc2-c2ccccc2)S(=O)(=O)c2ccccc2)c1C	HSF1 activator 53
Cc1cc(NC(=O)CSc2n[nH]c(-c3ccc(Cl)cc3Cl)n2)no1	none (no result: HSF1 activator, HSF1 inh)
Cc1cc(C)c(NC(=O)c2ccc3c(c2)NC(=O)C(C)S3)c(C)c1 (stereo unspecified)	none (no result: HSF1 activator, HSF1 inh)
COc1cccc(COC(=O)Nc2ccccc2F)c1	HSF1 activator 74
COC(=O)C1C(=O)c2c([nH]c(C(=O)OC3CCCCCC3)c2C)CC1C (stereo unspecified)	none
Cc1ccc2[nH]c(=O)c(CN(Cc3cccs3)Cc3nnnn3Cc3ccccc3)cc2c1	HSF1 activator 71 (no result: DYRK1A inh)
COc1ccc(C(=O)Nc2nc3ccccc3s2)cc1OC	HSF1 activator 71
Cn1cc(/C=C2/SC(=O)N(c3ccccc3)C2=O)c2ccccc21	none
CCN(CC)S(=O)(=O)c1cccc(-c2nnc(SCC(N)=O)n2CCc2ccccc2)c1	HSF1 inh -60
CC(/C=N/NC(=O)c1ccncc1)=C\c1ccccc1	none (no result: DYRK1A inh)
CCN1C(=O)c2cccc3c(S(=O)(=O)Nc4ccccc4)ccc1c23	HSF1 activator 59 (no result: GC-A act, GC-B act)
O=[N+]([O-])c1ccccc1N/N=C\c1ccccc1F	HSF1 activator 65 (no result: DYRK1A inh)
c1ccc(C2=NOC(c3nnc(-c4ccccc4)o3)C2)cc1 (stereo unspecified)	none
C(=N\Nc1nc2ccccc2[nH]1)/c1cccc2nccnc12	HSF1 activator 64
CCc1ccc(NC(=O)COc2ccc(Br)cn2)cc1	none
Cc1ccc(OCCCC(=O)Nc2nccs2)cc1	none
O=S1(=O)C=CC(c2ccccc2)C1 (stereo unspecified)	none
Cc1ccc(C2=NN(C(=S)Nc3ccccc3)C(c3ccco3)C2)cc1 (stereo unspecified)	HSF1 activator 61
O=C(NCCNc1ccnc2cc(Cl)ccc12)c1ccccc1F	HSF1 inh -79.2
CCOc1ccc2nc(N3C(=O)CNC3=S)sc2c1	HSF1 activator 62.5
COc1ccc(C2=[N+](C)CCn3cccc32)c(OC)c1	none
Cc1ccc(-c2nc3c(Cl)cc(Cl)cc3c(=O)n2O)cc1	none
CCOc1ccc(C(=O)NC2=NCCS2)cc1	HSF1 activator 66 (no result: DYRK1A inh, aDG glyco act)
CN(C(=O)COC(=O)c1ccc(Cl)c(S(=O)(=O)NCc2ccccc2)c1)C1CCS(=O)(=O)C1 (stereo unspecified)	none (no result: HSF1 activator, HSF1 inh)
CC(C)(C)c1cc(NC(=O)CCSc2nnc3ccccn23)cc(C(C)(C)C)c1	HSF1 activator 54
Cc1ccc(/C=[N+](\[O-])c2ccc(N(C)C)cc2)c2nsnc12	HSF1 inh -57
CN1CCN(C(c2ccc(C(F)(F)F)cc2)c2cc(Cl)c3cccnc3c2O)CC1 (stereo unspecified)	none (no result: DYRK1A inh, aDG glyco act)
COc1cc(OC)c(OC)cc1/C=N/Nc1ncnc2c1[nH]c1ccccc12	none
O=C(CCc1ccccc1)Nc1cccc([N+](=O)[O-])c1	HSF1 inh -76
